Test [1] in a line: qHTS assay to identify small molecule agonists of the hypoxia (HIF-1) signaling pathway - cell viability counter screen (AID 1224844; calls by dose curve; further: nearly all actives have a fitted effect of over 50% in size). The gist of the method:
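HRE-bla ME-180 cells in medium with 0.5% dialyzed FBS were preincubated 5 hrs at 37C, exposed to compounds for 17 hrs, then viability was read as CellTiter-Glo luminescence after 30 min at room temperature, in the reporter wells.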
(qHTS replaces the single test concentration by a dilution series.)

Test [2] can be described thus: qHTS assay to identify small molecule agonists of H2AX (AID 1224845; active means well fitted activation curve with a large enough effect in the signal ratio in the repeat runs, not every such curve was filed as active; the % refers to the signal ratio). The gist of the method: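 Phospho-H2AX Ser139 measured by HTRF (ex 320 nm; em 665 and 620 nm) after 24 hr antibody incubation. Compounds, 15 concentrations, 0.76% DMSO, were applied to CHO-K1 cells for 3hr at 37C before lysis.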
Test [3] can be described thus: qHTS assay to identify small molecule agonists of the hypoxia (HIF-1) signaling pathway (AID 1224846; active means well fitted activation curve with a large enough effect in the signal ratio in the repeat runs, not every such curve was filed as active; the % refers to the signal ratio). The gist of the method:
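HRE-bla ME-180 cells (beta-lactamase reporter under hypoxia response element) were plated at 2,000 cells/well in medium with 0.5% dialyzed FBS, rested 5 hrs, then given compounds in DMSO for 17 hrs at 37C, 5% CO2. Reporter induction was read with CCF4-AM FRET substrate.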

The nature of test [4]: qHTS RealTime-Glo MT Cell Viability Assay in HepG2 cells - 24 hour (AID 1224867). Further: nearly all actives have a fitted effect of over 50% in size. In a few lines:
(§1)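 Cell number in HepG2 cultures estimated from NanoLuc luminescence generated by metabolic reduction of a prosubstrate by living cells. The homogeneous, nonlytic format allowed repeated reads at 0, 8, 16, 24, 32 and 40 h of compound exposure.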

Test [5] can be described thus: qHTS RealTime-Glo MT Cell Viability Assay in HEK293 cells - 32 hour (AID 1224868). Further: top concentration of the series differs between compounds; nearly all actives have a fitted effect of over 50% in size. In a few lines:
(§2)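 Homogeneous bioluminescent viability format in HEK293 cells (600 cells/well). Following 5 h at 37 C/5% CO2, 23 nL compound was pintooled; the signal was measured repeatedly during 40 h incubation.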

A short description of test [6]: A CellTox Green Cytotoxicity Assay to monitor cytotoxicity in HEK293 cells - 0 hour (AID 1224869). Further: nearly all actives have a fitted effect of over 50% in size. In a few lines: (§3)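 HEK293 cells premixed with CellTox Green dye were seeded at 600 cells/well and left 5 h at 37 C/5% CO2 before pin transfer of 23 nL compound in DMSO. Fluorescence from dye bound to dead-cell DNA was read during 40 h treatment.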
Test [7] can be described thus: qHTS RealTime-Glo MT Cell Viability Assay in HepG2 cells - 40 hour (AID 1224870). Further: nearly all actives have a fitted effect of over 50% in size. The gist of the method:
(§4)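 Real-time viability: cells seeded at 600 per well together with NanoLuc and cell-permeant prosubstrate, compounds added after 5 h incubation. Luminescence tracked at 0, 8, 16, 24, 32 and 40 h of exposure.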

Test [8] is described as follows: A CellTox Green Cytotoxicity Assay to monitor cytotoxicity in HEK293 cells - 40 hour (AID 1224871). Further: nearly all actives have a fitted effect of over 45% in size. Further: potency means the concentration at half of the fitted maximal effect. The gist of the method: as §3
Test [9] can be described thus: qHTS RealTime-Glo MT Cell Viability Assay in HEK293 cells - 16 hour (AID 1224872). The gist of the method: as §2
A short description of test [10]: qHTS RealTime-Glo MT Cell Viability Assay in HepG2 cells - 8 hour (AID 1224873). Further: nearly all actives have a fitted effect of over 55% in size. The gist of the method: as §4
Test [11] can be described thus: qHTS RealTime-Glo MT Cell Viability Assay in HEK293 cells - 40 hour (AID 1224874). Further: nearly all actives have a fitted effect of over 50% in size. The conditions noted are these: RealTime-Glo luminescence; max response: stronger effect = lower value. The gist of the method: (§5)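 HEK293 cells mixed with RealTime-Glo reagents (NanoLuc plus cell-permeant prosubstrate) at 600 cells/well, preincubated 5 h at 37 C/5% CO2, then given 23 nL compound in DMSO. Nonlytic luminescence from viable cells was read at 0, 8, 16, 24, 32 and 40 h.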

Test [12] can be described thus: A CellTox Green Cytotoxicity Assay to monitor cytotoxicity in HEK293 cells - 24 hour (AID 1224875). Further: nearly all actives have a fitted effect of over 45% in size. The gist of the method: as §3
Test [13] in a line: qHTS RealTime-Glo MT Cell Viability Assay in HepG2 cells - 32 hour (AID 1224877). Further: nearly all actives have a fitted effect of over 55% in size. In a few lines:
as §1

A short description of test [14]: A CellTox Green Cytotoxicity Assay to monitor cytotoxicity in HepG2 cells - 24 hour (AID 1224878). Further: nearly all actives have a fitted effect of over 45% in size. Further: potency means the concentration at half of the fitted maximal effect. In a few lines:
(§6)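 HepG2 cells were seeded together with the CellTox Green dye at 600 cells/well, left 5 h at 37 C/5% CO2, then given compounds in DMSO. Fluorescence from dye bound to dead-cell DNA was read repeatedly over 40 h of treatment at 37 C.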

The nature of test [15]: A CellTox Green Cytotoxicity Assay to monitor cytotoxicity in HepG2 cells - 40 hour (AID 1224879). Further: nearly all actives have a fitted effect of over 40% in size. Further: potency means the concentration at half of the fitted maximal effect. In a few lines: as §6
Test [16] is described as follows: qHTS RealTime-Glo MT Cell Viability Assay in HEK293 cells - 0 hour (AID 1224880). Further: nearly all actives have a fitted effect of over 45% in size. Further: potency means the concentration at half of the fitted maximal effect. The gist of the method: as §5
The nature of test [17]: qHTS assay to identify small molecule agonists of the estrogen related receptor (ERR) signaling pathway from Tox21 library (AID 1224849; calls by dose curve; further: nearly all actives have a fitted effect of over 15% in size). The conditions noted are these: ERR reporter cell line, ONE-Glo luciferase, 18 h; at 92.4 µM (top of the series) unless noted. In a few lines: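 ERR reporter cell line (NTP) seeded, rested 6 h at 37 C/5% CO2, then pinned with Tox21 compounds in DMSO. After 18 h at 37 C, ONE-Glo luciferase luminescence was read following 30 min at room temperature.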

Test [18] is described as follows: A CellTox Green Cytotoxicity Assay to monitor cytotoxicity in HepG2 cells - 16 hour (AID 1224876). Further: nearly all actives have a fitted effect of over 45% in size. In a few lines:
as §6

Test [19] can be described thus: qHTS assay to identify small molecule agonists of H2AX - cell viability counter screen (AID 1224847; calls by dose curve; further: top concentration of the series differs between compounds; nearly all actives have a fitted effect of over 30% in size). In a few lines:
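Viability of CHO-K1 (wild type) cells after 3 hr compound exposure was measured by CellTiter-Glo luminescence.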

The structures appear in SMILES notation. Unmarked numbers belong to inactive results. Inconclusive results are not listed. The source made the active and inactive calls. Unless noted, the call rests on the fitted dose curve; in most records, active means well fitted curve in the direction sought with a large enough effect in the repeat runs; inconclusive means weak or mixed curves; inactive means no such curve, though single readings can be large; an effect the other way counts as inactive or inconclusive.
On the % scale 0 is the no-effect control and ±100 the full control effect.

Take `CC(=O)O[C@@H]1C(=O)O[C@@H]2[C@H]1OC(=O)[C@@H]2OC(C)=O`: the Potency entry in test [1], in test [2], in test [4], in test [5], in test [6] and in test [7] was “inactive” in each case. Besides, the Potency entry in test [8], in test [9], in test [10], in test [12], in [13] and in test [14] was “inactive” throughout. Further, the Potency entry in test [16] is “inactive”. The molecule was classed as inactive in test [3]. Besides, the max response in [11] was -24.6%. In [15], the Potency is 26.8 µM (active).

As to `CC(C)(C)c1cc(CO)cc(C(C)(C)C)c1O`, the Potency result in [1], in test [2], in [4], in test [6], in test [7] and in [8] was “inactive” each time. Moreover, the Potency entry in [10], in [12], in test [18], in test [13], in test [14] and in test [15] was “inactive” throughout. In addition, the Potency result in test [16] is “inactive”. In [3], the outcome was inactive. Also, in test [17], the activity change, positive = activation is -33.2%.

Regarding `CCCCCc1ccc(N)cc1`, the Potency result in test [1], in test [2], in [4], in test [5], in test [6] and in test [7] was “inactive” in each case. Also, the Potency result in [9], in [10] and in test [13] was “inactive” in each case. Besides, the molecule was called inactive in test [3]. For the same molecule, the Potency in [8], in [14] and in test [15] was 49 µM (active) in each case. Further, the max response in [11] is -15.3%.

Regarding `CCOC(=O)C1=C(C)NC(C)=C(C(=O)OC)C1c1cccc([N+](=O)[O-])c1` (stereo not drawn), the Potency result in [1], in [2], in test [6], in [8], in test [12] and in [18] was “inactive” throughout. Moreover, the Potency entry in test [14] and in test [15] was “inactive” in each case. Moreover, the molecule was classed as inactive in test [3]. The Potency in test [16] is 5.35 µM (active).

For the molecule `O=S1(=O)c2cccc3cccc(c23)N1CCCN1CCN(c2ccc(F)cc2)CC1`, the Potency result in test [1], in [2], in test [19], in [4], in test [5] and in test [6] was “inactive” in each case. The Potency entry in [7], in [8], in [9], in test [10], in test [12] and in [13] was “inactive” in each case. Also, the Potency entry in [16] is “inactive”. In [17], the activity change, positive = activation is -30.2% [at 42.5 µM]. Also, the max response in [11] was -11.7%.

Turning to `CNS(=O)(=O)Cc1ccc2[nH]cc(CCN(C)C)c2c1`, the Potency result in test [1], in [2], in test [4], in test [5], in test [6] and in [7] was “inactive” throughout. Also, the Potency result in [8], in test [9], in test [10], in test [12], in [18] and in test [13] was “inactive” in each case. Also, the Potency result in [14], in test [15] and in test [16] was “inactive” throughout. Besides, the molecule was called inactive in [3]. In test [11], the max response is 2.61%.

On to `CCCCCOC(=O)COc1cc(N2C(=O)C3=C(CCCC3)C2=O)c(F)cc1Cl`, for which the Potency result in test [1], in test [2], in test [4], in test [5], in test [6] and in test [7] was “inactive” in each case. Also, the Potency entry in [8], in test [10], in test [12], in test [18], in test [13] and in test [14] was “inactive” in each case. The Potency entry in test [15] was “inactive”. In addition, in [3], the result was inactive. Also, in test [11], the max response was 4.37%.

For `CC(C)CC=O`, the Potency result in test [1], in test [2], in test [4], in test [5], in [6] and in test [7] was “inactive” in each case. The Potency result in test [8], in [9], in [10], in test [12], in [18] and in test [13] was “inactive” in each case. In addition, the Potency entry in test [14] and in test [15] was “inactive” each time. For the same molecule, the outcome in test [3] was inactive. For the same molecule, the max response in test [11] was 6.71%.
